PubChem BioAssay AID463212 (Sanford-Burnham Center for Chemical Genomics, 2010)
Out of some 330,000 compounds screened, about 4,400 (1.3%) were called active.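 The calls were made as follows: active = growth inhibition of the mutant yeast at or above 50%; inactive = the rest.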 The sample as a whole holds a higher share of actives than the screen did.

Test: growth inhibitors of tim23-1 mutant yeast, primary screen, luminescence, uHTS (AID 463212);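 also: temperature-sensitive mutant grown at 25 °C; plate controls were DMSO-treated mutant yeast for no effect and medium wells lacking yeast for full effect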
Conditions: S. cerevisiae tim23-1 growth, BacTiter-Glo luminescence, 24 h; at 20 µM; stronger effect = higher value

inhibition, inactive:
NC(=NC(=O)c1ccccc1)C1=C(O)CCC1=O 15.3%
O=C(/C=C/c1ccc(N2CCOCC2)cc1)c1ccccc1 35.2%
CCOC(=O)C1CCCN(S(=O)(=O)c2ccc(-n3cnnn3)c(C)c2)C1 (stereo not drawn) 2.62%
Cc1ccc(/C(N)=N/OC(=O)COc2ccc(Cl)c(C)c2)cc1 24.2%
CCOC(=O)c1c(NC(C)=O)sc2c(O)c(Br)ccc12 20.3%
COc1cccc(Oc2ccc(N)cc2)c1 8.39%
CCS(=O)(=O)Nc1cccc(-c2cc(-c3ccccc3)c3cc(C)ccc3n2)c1 29.6%
O=C(NC1CCCCC1)c1ccc(-c2ccc(Cl)cc2)o1 45.4%
O=C1C=C(c2cccc(Cl)c2)C[C@@H](c2ccc(F)cc2)C1 35.1%
Cc1ccc(C(=O)N/C(=C\c2ccco2)C(=O)NC2CCS(=O)(=O)C2)cc1 (stereo not drawn) 24.1%
CC(=O)O[C@H]1c2ccccc2-c2ccccc2[C@@H]1OC(C)=O 21.8%
Cc1cc(N2CCN(C)CC2)nc2ccc(NC(=S)N3CCOCC3)cc12 12.1%
O=C(COC(=O)/C(=C/c1cccs1)c1cccs1)NCc1ccccc1Cl 24%
Cc1cc(C(=O)COC(=O)C2CC2)c(C)n1-c1ccc(F)cc1 35.7%
CCOC(=O)c1c(N)nn(C(=O)c2ccccc2)c1-c1ccccc1 27%
O=S(=O)(c1ccccc1)c1nc(Cc2ccccc2)oc1N1CCOCC1 7.56%
Cc1cc(C)cc(OCC(=O)O/N=C(\N)Cc2ccc([N+](=O)[O-])cc2)c1 26.9%
COc1ccc([N+](=O)[O-])cc1-c1nc2ccccc2nc1-c1ccccc1 36.6%
COc1cccc(N(CC(=O)NC2CCCCCC2)S(=O)(=O)c2ccccc2)c1 11.3%
Cc1cc(O)c(C(=O)/C=C/c2c(F)c(F)c(F)c(F)c2F)c(=O)o1 19.1%
COc1ccc(/C=C2/C(=O)OCc3cc(OC)c(OC)cc32)c(OC)c1 23.4%
CN(CC(=O)Nc1ccccc1C(F)(F)F)C(=O)Cc1ccccc1F 14.9%
CC(C)CNC(=O)CC(c1ccccc1)c1c(O)ccc2ccccc12 (stereo not drawn) 11.2%
Nc1cc(N)nc(SCC(=O)Nc2cccc(S(=O)(=O)N3CCCCC3)c2)n1 -8.43%
COc1ccc(N2C(=O)CC(Sc3n[nH]c(-c4ccc(C)cc4)n3)C2=O)cc1 (stereo not drawn) 28.8%
C=CCn1nc(-c2ccccc2)c2c(C)onc2c1=O 6.39%
CC(C)(C)c1ccc(C(=O)NNC(=O)Cc2ccccc2)cc1 8.91%
O=C(NCC(O)c1ccc([N+](=O)[O-])cc1)C1CCCCC1 (stereo not drawn) -0.943%
O=C(/C=C/c1cccc(C(F)(F)F)c1)N1CCN(c2ccccn2)CC1 37.6%
CC(=O)c1ccccc1NC(=O)C1CC(=O)N(c2ccc3c(c2)OCCO3)C1 (stereo not drawn) 14.1%
COc1ccc(/C(N)=N/OC(=O)Oc2ccccc2)cc1 14.8%
CCCCN(CCCC)CC(O)Cn1c2ccccc2c(=O)c2ccccc21 (stereo not drawn) 5.18%
O=C(Nc1ccccc1)c1cc2ccccc2[nH]1 -6.12%
CN(C)/C=C(/C(=O)c1ccccc1Cl)S(C)(=O)=O 8.01%
COc1cc(/C=C/C(=O)OCC(=O)NCCCc2ccccc2)ccc1O 16.5%
O=C(Nc1ccc(Cl)cc1)Nc1nnc(/C=C/c2ccccc2)s1 -4.19%
CCCn1nc(C(=O)NNC(=O)CCOc2ccccc2OCC)c2ccccc2c1=O -4.04%
Cc1ccc2c(N)c(C(=O)c3ccccc3)sc2n1 48.6%
O=C(c1ccccc1)c1cccn1CC(=O)N1CCN(c2ccc(F)cc2)CC1 17.4%
COc1cc2c(C(=O)N(C)c3cc(Cl)ccc3OC)cn(C)c(=O)c2cc1OC 10%
O=C(Nc1ccc(N2CCN(C(=O)c3cccs3)CC2)cc1)c1cccnc1Cl 12.9%
Cc1cccc(N2CCN(C(=O)/C=C/c3ccco3)CC2)c1C 38.9%
Cc1cccc(OCC(=O)Nc2ccc(NC(=O)c3ccco3)c(C)c2)c1 22%
COc1ccc(CCNC(=O)CCCCCNC(=O)N2CCn3c2nc2ccccc23)cc1OC 15%
Cc1cc(C)nc(SCC(=O)N(C)C)n1 3.33%
CCCNC(=S)N1CCC(NC(=O)c2ccc(OC)cc2)CC1 -9.98%
CCCn1c(N)c(C(=O)CSc2nnc3n2CCCCC3)c(=O)[nH]c1=O 7.27%
O=C(COc1ccc(F)cc1Br)NCC1COc2ccccc2O1 (stereo not drawn) 25%
NC(=O)c1oc2ccccc2c1NC(=O)CS(=O)(=O)c1ccccc1 6.4%
CCC[C@H]1CCCC/C=C\CCCC(=O)OCCN1C(=O)OC(C)(C)C 9.84%
CC(C)(C)OC(=O)CNC(=O)c1[nH]cnc1C(=O)N[C@@H](CCCCN)C(=O)OC(C)(C)C -2.18%
CCc1[nH]nc(C(=O)N2CCCC(CNS(=O)(=O)c3cccs3)C2)c1C (stereo not drawn) 0.752%
Cc1cccc(NC(=O)Nc2cccc(Oc3c(F)c(F)c(F)c(F)c3F)c2)c1 17%
O=S(=O)(NCCCc1ccccc1)c1ccc(Br)cc1 33.6%
COc1ccc(-n2cnc3cc(C(=O)NC4CCCC4)ccc32)cc1 17.7%
CC(=O)c1ccc(S(=O)(=O)NCCC(=O)N2CCN(c3ccccn3)CC2)cc1 12.9%
Cc1cccc(-c2nnc(SCC(=O)O)n2Cc2ccccc2)c1 1.27%
O=C(Nc1ccc(NC(=O)c2ccc3c(c2)OCO3)cc1)c1cccc(Cl)c1 1.12%
CC[N+](C)(CC)CCC[n+]1c(-c2ccccc2)c2cc(N)ccc2c2ccc(N)cc21 -96.2%
O=C(Nc1cccc(F)c1)NC1CCCc2ccccc21 (stereo not drawn) 19.8%
C#CCN1C(=O)C(O)(CC(=O)c2cc(OC)ccc2OC)c2ccccc21 (stereo not drawn) 30%
COc1ccccc1C1=CC(=O)C[C@H](c2ccc(F)cc2)C1 35.3%
Cc1ccc(/C=N/NC(=O)CN2CCN(Cc3ccccc3)CC2)s1 0.916%
O=C(/C=C/c1c(F)cccc1Cl)Nc1nn[nH]n1 9.19%
O=C(c1ccco1)N1CCN(C(=O)C2CCCN(S(=O)(=O)c3cccc4nsnc34)C2)CC1 (stereo not drawn) 9.26%
CCOC(=O)CSc1nnc(CNC(=O)Cc2ccccc2)n1-c1ccccc1OC 7.97%
CCC(C)(C)n1nnnc1CN1CCN(c2nc3ccc(C)cc3cc2C#N)CC1 40.5%
O=C1Cc2ccccc2Sc2ccc(Cl)cc21 28.6%
COc1ccc(N(CC(=O)Nc2cccc3ccccc23)S(C)(=O)=O)c(OC)c1 6.45%
S=C(NNC(=S)NC1CC2C=CC1C2)NC1CC2C=CC1C2 (stereo not drawn) 6.32%
COc1cc(OC)c(C(=S)N2CCCC2)cc1OC 11.7%
O=C(CN1CCN(c2ccc(F)cc2)CC1)Nc1ccccc1 7.47%
CC[C@]1(C(=O)OC)[C@H]2C(=O)N(Cc3ccccc3)C(=O)[C@H]2[C@H]2CN=C(SCc3ccc(C#N)cc3)N21 46.4%
CSc1ccc(S(=O)(=O)N2CCC(C(=O)NCc3ccncc3)CC2)cc1 0.185%
CCCCc1nccn1CCn1ccnc1CCCC 2.76%
Cc1cccc(C)c1NC(=O)C(c1ccccc1)N1CC(=O)Nc2ccccc21 (stereo not drawn) 21.3%
C=CCn1c(=O)c(C(=O)Nc2ncccc2O)c(O)c2ccccc21 33.8%
COc1cccc(CNC(=O)C2CCCN(S(=O)(=O)N3CC(C)CC(C)C3)C2)c1 (stereo not drawn) 27.8%
O=C(COC(=O)Cc1ccc([N+](=O)[O-])cc1)NC1CCCCCC1 19.1%
Cc1cccc(CS(=O)(=O)c2ncc(Cl)c(C(=O)Nc3ccc(F)cc3)n2)c1 39.1%

inhibition, active:
CCn1c2ccccc2c2cc(NC(=S)N3CCOCC3)ccc21 51.8%
Cc1cccc(-c2nc(Nc3ccc(O)cc3)c3ccccc3n2)c1 62.7%
COC(=O)N/N=C/c1ccc(-c2ccc(Cl)c(Cl)c2)o1 54.7%
CC(C)(C)c1ccc(Oc2ccc(N)cc2)cc1 60.7%
O=C1C(=O)N(CC2COc3ccccc3O2)c2ccccc21 (stereo not drawn) 72.4%
O=[N+]([O-])c1ccc(N=Cc2c(O)ccc3ccccc23)cc1 55.5%
O=C1Oc2ccccc2C(=O)/C1=C/c1ccccc1O 61.1%
O=c1c(-c2ccc3c(c2)OCCO3)c(C(F)(F)F)oc2cc(O)cc(O)c12 58.2%
Clc1ccc(Nc2ccc3ccccc3n2)cc1 84.8%
O=C(Oc1c(-c2ccco2)oc2ccccc2c1=O)c1cccnc1 51.2%
Cc1[nH][nH]c(=O)c1C(c1ccc(-c2ccc(Cl)cc2)o1)c1c(C)[nH][nH]c1=O 84.6%
O=C(/C=C/c1ccc(Cl)c([N+](=O)[O-])c1)c1cccnc1 80.7%
C[C@@H]1C(c2ccc(F)cc2)=NN(c2ccc(Br)cc2)[C@H]1C(=O)N1CCOC1=O 61.2%
CCCNc1ncnc2sc(C)c(C)c12 58.6%
Cn1nc(C(F)(F)F)c2cc(NC(=O)OCC(C)(C)C)sc21 50.2%
C=C1CCC(N(O)c2cc(C)on2)C(=C)CCC2C1CC2(C)C (stereo not drawn) 55.5%
O=c1ccc2c(-c3ccccc3S(=O)(=O)O)c3ccc(O)c(O)c3oc-2c1O 56%
Cc1ccc(S(=O)(=O)NC2CCCCCC2)cc1 51.4%
